PLK1 inh: blocks human PLK1 kinase activity; recombinant PLK1 kinase, TR-FRET peptide phosphorylation; hit rate 0.53% among 97,000; inhibition, % at 10 µM;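 active means inhibition of 50% or more in the single-concentration screen; inactive means inhibition below 50%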;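 further: 0% = DMSO max control and 100% = H-89 dihydrochloride min control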
Plk1 PBD FP: inhibitors of human Plk1 polo box domain binding | P53350 | inhibition, %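 (tested at about 20 µM)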 | AID 693 | Plk1 PBD phosphopeptide binding, fluorescence polarization | hit rate 0.13% among 97,000; in the data active means inhibition above about 34%, passing the limit was not always enough
Smad3 inh: blocks human Smad3 binding to FoxH1 peptide | hit rate 0.29% among 88,000 | AID 630 | P84022 | inhibition, % at 25 µM | TR-FRET Smad3/Dy647-FoxH1 peptide binding, europium anti-His;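 active means compounds that reduce the energy-transfer binding signal between the protein and its labelled peptide by more than half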;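 further: 0% = Smad3 plus labelled peptide maximal FRET and 100% = peptide-only background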
FAK inh: FAK (human) kinase inhibition; Q05397; AID 727; hit rate 0.84% among 97,000; inhibition, %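 (tested at 7 µM)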; biochemical FAK kinase activity assay; in the data active means inhibition above about 19%;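 further: 0% = DMSO and 100% = reference compound high control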
EphB4 antag: EphB4-ephrin-B2 interaction antagonism; EphB4 LBD / TNYL-RAW-Alexa532 peptide, fluorescence polarization; inhibition, % at 7 µM; hit rate 0.15% among 97,000; AID 720;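 active means inhibition above the screen-wide mean inhibition plus 3 SD, cut at about 15% in these data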;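 further: 0% = DMSO wells and 100% = excess unlabeled TNYL-RAW peptide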
* marks the source's active call; other numbers are inactive results; x = not tested or not shown; [ ] = another dose, or the depositor's remark. Compounds with a hit are over-represented: about 1.5% of the library has one in this group of screens.

SMILES | PLK1 inh | Plk1 PBD FP | Smad3 inh | FAK inh | EphB4 antag
CCNC(=O)CSc1ncnc2sccc12 | -5 | -9 | 4 | 6 | 4
O=C(COc1ccc(F)cc1)Nc1nnc(-c2ccncc2)s1 | 42 | -12 | -10 | 0 | 3
Cc1[nH]nc2c1C(c1ccc(F)cc1)C(C#N)=C(N)O2 (centres undefined) | 57* | 8 | -4 | 5 | 8
CC(=O)OCC(=O)[C@@]12OC(C)(C)O[C@@H]1C[C@H]1[C@H]3CC=C4C[C@@H](O)CC[C@]4(C)[C@@H]3CC[C@@]12C | x | x | 98* | x | x
COc1ccc(C2C=C(c3ccc(C)c(C)c3)Nc3ncnn32)c(OC)c1OC (centres undefined) | 67* | -4 | -2 | 1 | 4
Fc1ccc(-c2nc3ccncc3[nH]2)cc1 | 65* | -12 | x | 5 | 3
CCOC(=O)N1CCC(n2c(SCC(=O)NCc3ccccc3)nc3ccccc3c2=O)CC1 | -9 | 15 | 11 | -6 | 16*
Cc1ccc(-n2c(=O)cc(N3CCc4ccccc4C3)[nH]c2=O)cc1 | -14 | 19 | 4 | 0 | 3
O=c1c2ccccc2nc(-c2ccoc2)n1CCc1ccccc1 | -12 | 3 | -1 | 3 | 16*
Cn1c(NCc2ccco2)nc2ccccc21 | -3 | -18 | 5 | -1 | 8
O=C(Nc1ccncc1)C1CCCN(S(=O)(=O)c2cccc3cccnc23)C1 (centres undefined) | 3 | 10 | -2 | 0 | 2
CCCc1nnc(SCc2ccc(C(=O)OC)o2)n1N | -7 | 13 | -3 | -3 | 39*[fluorescence artefact?]
O=C1CC(c2ccco2)CC(O)=C1C=Nc1cc(Cl)ccc1O (centres undefined) | 9 | -35 | -18 | 2 | 1
Cc1cc(N2CCN(C)CC2)n2cc(-c3ccc(F)cc3)nc2n1 | -11 | 10 | x | -4 | -8
CCCc1cc(=O)n2[nH]c(C)c(-c3ccccc3)c2n1 | x | x | -2 | x | x
O=C(CCN1CCN(c2ccc(Cl)cc2)CC1)Nc1nccs1 | 62* | 1 | 9 | -2 | -3
CC(C)CCNC(=O)C(c1cccnc1)N(CCc1ccccc1)C(=O)Cn1nnc2ccccc21 (centres undefined) | -10 | 0 | 55* | -1 | -7
CCOc1ccc(-n2cc(C(=O)NC(C)C)c3cc(OC)c(OC)cc3c2=O)cc1 | 54* | 0 | -11 | 8 | 3
CCOc1ccc(N(CC(=O)NCc2ccc(F)cc2)S(=O)(=O)c2c(C)noc2C)cc1 | 67* | -7 | -11 | -2 | -6
Oc1ccccc1C(Sc1nc2ccccc2s1)Sc1nc2ccccc2s1 | x | x | 78* | x | x
O=C(Nc1cccc(Cl)c1Cl)C1CC(=O)N(c2ccc(Br)cc2)C1 (centres undefined) | -11 | 18 | -4 | -4 | -8
CSc1nnc(COc2ccc(C)cc2)n1N | -17 | -4 | -3 | 37* | 4
CC(=O)Nc1ccc(-c2nn[nH]n2)cc1Cl | -14 | 11 | x | -2 | -1
CN1CCN(CC(O)COc2ccc(OCC(O)CN3CCN(C)CC3)cc2)CC1 (centres undefined) | -18 | -14 | -3 | 9 | 6
CC(C)CC(=O)Nc1ccc(F)c(Cl)c1 | 7 | -14 | 8 | -3 | 3
SMILES | PLK1 inh | Plk1 PBD FP | Smad3 inh | FAK inh | EphB4 antag
NC(=O)COc1ccc(C2c3c(oc4ccccc4c3=O)C(=O)N2CC2CCCO2)cc1 (centres undefined) | -10 | -15 | 77* | 2 | -3
CCSCCOC(=O)C1=C(C)NC(=O)NC1c1ccccc1 (centres undefined) | 61* | 14 | -8 | 5 | 6
O=C(Cc1cccs1)Nc1nnc(Cc2ccccc2)s1 | -21 | -8 | -9 | 29* | -4
O=C(CSc1nnc(-c2ccccn2)n1Cc1ccco1)c1ccc(-c2ccccc2)cc1 | x | x | -3 | x | x
CCOC(=O)c1c(C)oc2c1c(C(c1cccnc1)N1CCCCC1)c(O)c1ccccc12 (centres undefined) | -2 | 12 | 74* | 4 | 2
CSCC[C@@H](Nc1nc(-c2ccccc2)nc2c1oc1ccccc12)C(=O)O | -12 | -3 | 0 | -4 | 1
O=C(O)CCCC(=O)Nc1ccc(C(=O)NCc2cccnc2)cc1 | -15 | 2 | 6 | 0 | -3
OC(COc1c(Cl)cc(Cl)cc1Cl)CN1CCCCC1 (centres undefined) | 54* | -1 | -2 | -2 | 4
CCOC(=O)c1cccc(NC(=O)C2CCN(S(=O)(=O)c3cccs3)CC2)c1 | -26 | -19 | 2 | 0 | -1
CCOc1cccc(CNc2ccc(O)cc2)c1OCc1ccccc1Cl | -7 | 4 | x | 37* | 2
CCn1c(SCc2nc3sc(C(=O)O)c(C)c3c(=O)[nH]2)nc2ccccc21 | 56* | -45 | x | -5 | 5
